Assays:
Test in all cases: lowest phenotypically active concentration; higher = less potent
Conditions in all cases: treatment time: 24 h
[1] = system: HepG2-CANX-COX4
In short: (§1)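 Live-cell features were measured per well and normalised to solvent control wells after fifteen gene-edited A549, HepG2 and WPMY1 reporter lines had been treated for 24 h at 0.3, 1, 3 or 9 µM in four wells each. A condition was deviating when ≥3 of 4 wells sat beyond the 95th percentile of control Euclidean distances. It was reproducible when the median replicate Pearson correlation exceeded the 95th percentile of non-replicates. Phenotypic activity demanded both.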

[2] = system: HepG2-GM130-SQSTM1
In short: as §1

[3] = system: HepG2-TUBA1B-RELA
In short: as §1

[4] = system: WPMY1-GM130-SQSTM1
In short: as §1

[5] = system: WPMY1-ACTB-RAB5A
In short: as §1

[6] = system: WPMY1-TUBA1B-RELA
In short: as §1

[7] = system: WPMY1-CANX-COX4
In short: as §1

[8] = system: WPMY1-TP53BP1-CLTA
In short: as §1

Row | SMILES | lowest phenotypically active concentration [1] [µM] | lowest phenotypically active concentration [2] [µM] | lowest phenotypically active concentration [3] [µM] | lowest phenotypically active concentration [4] [µM] | lowest phenotypically active concentration [5] [µM] | lowest phenotypically active concentration [6] [µM] | lowest phenotypically active concentration [7] [µM] | lowest phenotypically active concentration [8] [µM]
1 | CCOC(=O)c1c(CSc2ccccc2)n(C)c2cc(Br)c(O)c(CN(C)C)c12 [arbidol] | 9 | 9 | 9 | 9 | – | – | – | –
2 | Clc1ccc2c(c1)C(N1CCNCC1)=Nc1ccccc1O2 [amoxapine] | – | 9 | 3 | – | 9 | 9 | – | –
3 | Cc1cc2nc(NCCCO)n(CC(=O)c3cc(C(C)(C)C)c(O)c(C(C)(C)C)c3)c2cc1C | – | – | 9 | – | – | – | – | –
4 | CN(C)CCCN1c2ccccc2Sc2ccc(C(F)(F)F)cc21 [triflupromazine] | – | – | 9 | 9 | 9 | 9 | 9 | –
5 | CNCCCN1c2ccccc2CCc2ccccc21 [desipramine] | – | – | 9 | 9 | 9 | 9 | – | –
6 | N#Cc1cccc(-c2c[nH]c3ncnc(N4CCOCC4)c23)c1 | 3 | 3 | 1 | – | 9 | – | 9 | 3
7 | Fc1ccc([C@@H]2CCNC[C@H]2COc2ccc3c(c2)OCO3)cc1 [paroxetine] | – | 9 | 3 | 9 | 9 | 9 | 9 | 9
8 | O=C1Cc2cc(CCN3CCN(c4nsc5ccccc45)CC3)c(Cl)cc2N1 [ziprasidone] | – | 3 | 3 | – | – | – | – | –
9 | O[C@H](CNC[C@H](O)[C@@H]1CCc2cc(F)ccc2O1)[C@@H]1CCc2cc(F)ccc2O1 [nebivolol] | – | – | 3 | 9 | 3 | 3 | 9 | 9
10 | CC(=O)Nc1ccc(NC(=S)NC(=O)c2ccc(C(C)(C)C)cc2)cc1 [Tenovin-1] | 3 | – | 3 | 1 | ≤ 0.3 | 1 | 9 | 1
11 | N#C/C(=C/c1ccc(-c2cc(Cl)ccc2Cl)o1)C(=O)Nc1cccc2ncccc12 | – | – | – | – | – | – | 9 | –
12 | COc1ccc(Cl)cc1NC(=O)Nc1cc(C)nc2ccccc12 | 1 | 3 | 3 | – | – | – | – | –

Reference: the supplement of paper PMC7411054
